# Test results published in PubChem BioAssay AID2284363 (EPA ToxCast).
# Calls of active or inactive are those of the source. The calls were made as follows: active = hit-call score of the fitted dose curve at least 0.9, where 1 is the maximum; inactive = score below 0.9.
# Target: Nuclear factor erythroid 2-related factor 2 (Homo sapiens) (UniProt Q16236)
# Assay: ERF_US_NR_hNFE2L2: Eurofins (ERF) Cell Based Nuclear Translocation LeadHunter Assay for human Transcription Factor Keap1-Nrf2 Agonism
# Experimental: ERF_US_NR_hNFE2L2 is a cell-based, single-readout assay that uses extracted gene-proteins in a cell-line assay. Measurements were taken 6 hours after chemical dosing in a 384-well plate. See Keap1-Nrf2 Human Transcription Factor Cell Based Agonist Nuclear Translocation Assay, DiscoverX.ERF_US_NR_hNFE2L2 is an assay component calculated from the ERF_US_NR_hNFE2L2 assay. It is designed to measure protein fragment complementation using a type of binding reporter as detected by chemiluminescence with fluorimetry technology.Data from the assay component ERF_US_NR_hNFE2L2 was analyzed at the assay endpoint, ERF_US_NR_hNFE2L2, in the positive analysis fitting direction relative to DMSO as the negative control and baseline of activity. Using a type of binding reporter, gain-of-signal activity can be used to understand changes in binding as they relate to gene NFE2L2. To generalize the intended target to other relatable targets, this assay endpoint is annotated to the dna binding intended target family, where the subfamily is basic leucine zipper.
# Cells were seeded in a total volume of 20 uL into white walled, 384-well microplates and incubated at 37C overnight prior to testing.For agonist determination, cells were incubated with sample to induce response. […] The results are expressed as a percent efficacy relative to the maximum response of the control ligand.
# Nuclear factor erythroid 2-related factor 2 (Homo sapiens), sequence (Q16236 whole entry, looked up): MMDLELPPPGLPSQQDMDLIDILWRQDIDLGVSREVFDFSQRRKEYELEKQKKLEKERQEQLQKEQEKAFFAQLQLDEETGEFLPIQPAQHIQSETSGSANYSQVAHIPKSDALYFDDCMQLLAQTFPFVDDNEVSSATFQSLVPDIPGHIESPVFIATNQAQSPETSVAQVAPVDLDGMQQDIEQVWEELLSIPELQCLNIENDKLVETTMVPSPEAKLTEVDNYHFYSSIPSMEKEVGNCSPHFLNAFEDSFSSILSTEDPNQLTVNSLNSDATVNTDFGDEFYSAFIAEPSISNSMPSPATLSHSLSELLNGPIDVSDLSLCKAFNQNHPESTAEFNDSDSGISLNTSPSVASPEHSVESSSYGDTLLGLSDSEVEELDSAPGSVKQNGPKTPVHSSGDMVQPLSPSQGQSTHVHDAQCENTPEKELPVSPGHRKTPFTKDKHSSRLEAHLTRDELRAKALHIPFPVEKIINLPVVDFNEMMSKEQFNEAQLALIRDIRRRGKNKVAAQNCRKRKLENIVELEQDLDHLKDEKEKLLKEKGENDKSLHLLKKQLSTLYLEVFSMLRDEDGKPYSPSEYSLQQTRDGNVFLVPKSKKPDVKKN
SMILES,AC50,outcome
CC(C)(C)c1cc(O)ccc1O,12.2 µM (active),
CCNS(=O)(=O)C(F)(F)C(F)(F)C(F)(F)C(F)(F)C(F)(F)C(F)(F)C(F)(F)C(F)(F)F,,inactive
